Data as given in PubChem BioAssay (NCATS).
Records with an inconclusive call do not appear. A call without a number means that no potency is given here. Active and inactive are the calls of the source. The call rests on the fitted dose curve.

Assays:
[1] = Cytotoxicity counterscreen for inhibitors of SARS-CoV-2 cell entry (AID 1645845); further: nearly all actives have a fitted effect of over 50% in size
Outline: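 48 h compound treatment (after 1 h preincubation), HEK293-ACE2 cells, 37 C/5% CO2; ATP luminescence endpoint; normalized to cell wells and media blanks.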

[2] = Primary qHTS to identify inhibitors of SARS-CoV-2 cell entry (AID 1645846); conditions: activity change, negative = inhibition: at 57.1 µM (top of the series) unless noted; further: nearly all actives have a fitted effect of over 45% in size
Outline: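 Luminescence readout (Bright-Glo luciferase) 48 h after pseudoparticle addition. HEK293-ACE2 cells, 1500/well; compound pre-incubation 1 h; Normalized to spike PP and bald PP.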

SMILES | Potency [1] | Potency [2] | activity change, negative = inhibition [2] [%]
NC(=O)c1cnccn1 | inactive | inactive | -28
CCCc1nn(C)c2c(=O)[nH]c(-c3cc(S(=O)(=O)N4CCN(C)CC4)ccc3OCC)nc12 | inactive | inactive | -6.94
CC(C)Cc1ccc(C(C)C(=O)O)cc1 (stereo not drawn) | inactive | inactive | 0.301
O=C(O)c1cc(=O)[nH]c(=O)[nH]1 | inactive | inactive | -5.5
NCCS(=O)(=O)O | inactive | inactive | -2.14
CC(C)CN(C[C@@H](OP(=O)(O)O)[C@H](Cc1ccccc1)NC(=O)O[C@H]1CCOC1)S(=O)(=O)c1ccc(N)cc1 | inactive | – | -18.7
O=C(O)CSCC(=O)NC1CCSC1=O (stereo not drawn) | inactive | inactive | -0.451
Nc1ccc(S(N)(=O)=O)cc1 | inactive | inactive | -17.3
CNC(=O)c1c(I)c(NC(C)=O)c(I)c(C(=O)O)c1I | inactive | inactive | –
O=C(NC(Cc1cc(=O)[nH]c2ccccc12)C(=O)O)c1ccc(Cl)cc1 (stereo not drawn) | inactive | inactive | 1.86
